Sampled rows, rich in hits. Any-hit rate of the full collection: about 3.8%.
A549 viability: kills or reduces viability of A549 cells in Nrf2 counter-screen | A549 ARE-Fluc cells, CellTiter-Fluor viability, 18-24 h | Potency, µM (highest dose often 46 µM), hits mostly inhibitors | hit rate 0.16% among 390,000
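Cytotoxicity counterscreen: CellTiter-Fluor fluorescence was measured in A549 ARE_Fluc cells after 18-24 h of compound exposure in a concentration series. The subsequent BugLite luminescent read reports ARE-luciferase activity.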
mIDH1 inhibitor: blocks human mutant IDH1 R132H enzyme; IDH1-R132H enzyme, NADPH consumption, diaphorase/resazurin fluorescence; hit rate 0.093% among 390,000; AID 602179; Potency, µM (titrated, usually from 76.6 µM), most hits filed as inhibitors; also: nearly all actives have a fitted effect of over 65% in size
Target sequence (O75874 whole entry R132H, stated change not applied): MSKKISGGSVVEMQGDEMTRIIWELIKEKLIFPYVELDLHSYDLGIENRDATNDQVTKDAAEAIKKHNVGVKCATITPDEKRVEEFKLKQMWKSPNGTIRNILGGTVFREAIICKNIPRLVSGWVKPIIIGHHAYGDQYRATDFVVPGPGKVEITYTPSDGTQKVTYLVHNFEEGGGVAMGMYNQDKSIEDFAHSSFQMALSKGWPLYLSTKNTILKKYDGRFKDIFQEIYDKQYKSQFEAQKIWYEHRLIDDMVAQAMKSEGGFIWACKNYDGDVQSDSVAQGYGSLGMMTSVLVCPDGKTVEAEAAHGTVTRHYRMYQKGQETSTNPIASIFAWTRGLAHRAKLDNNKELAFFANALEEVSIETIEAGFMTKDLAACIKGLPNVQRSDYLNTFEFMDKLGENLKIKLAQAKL
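IDH1-R132H (0.5 ug/mL dispensed) in pH 7.5 Tris buffer was preincubated 30 min with compound, then given a substrate mix of 0.016 mM NADPH and 2 mM alpha-KG for 80 min at room temperature; remaining NADPH was read by diaphorase/resazurin fluorescence.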
Nrf2 ARE act: Nrf2 pathway activation; AREc32 ARE-luciferase reporter (MCF7-derived line), luminescence, 24 h; Potency, µM (highest dose often 46.1 µM), actives largely listed as activators; hit rate 0.31% among 410,000; AID 624171; also: nearly all actives have a fitted effect of over 65% in size
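AREc32 cells carrying an ARE-driven firefly luciferase reporter were seeded at 1000 cells/well in OPTI-MEM with 5% FBS, then exposed to compound for 24 hr at 37 deg C. Luminescence was read with Steady-Glo after 30 min at RT.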
Nrf2 inh: Nrf2 pathway inhibition | A549 ARE-Fluc reporter, luciferase luminescence, 18-24 h | Potency, µM (titrated, usually from 46 µM), usual class: inhibitors | hit rate 2.1% among 360,000 | AID 504444; also: nearly all actives have a fitted effect of over 60% in size
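Concentration-response testing used A549 ARE_Fluc cells at 5000 cells/well. Following an 18-24 h compound incubation, viability was read by fluorescence (Ex 405/Em 525) and luciferase output by luminescence.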
ELG1 repair inh: inhibitors of ELG1-dependent DNA repair in HEK293T cells | HEK293T ELG1-luciferase reporter, luminescence, 16 h; DNA damage induced by 5-fluorouridine | Potency, µM (series often up to 46.1 µM), actives largely listed as inhibitors | hit rate 2.3% among 330,000; also: nearly all actives have a fitted effect of over 55% in size
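Step one: seed 2,000 cells per well. Step two: pin-transfer compound or DMSO alongside 5-fluorouridine. Step three: incubate 16 hr, 37 °C, 5% CO2. Step four: add ONE-Glo, wait 30 min, read luminescence.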
Hits are given with their value; - = inactive; ? = inconclusive; . = not tested or not shown; ! = a repeat was not active; [ ] = dose if it differs, or a comment. Calls follow the shape of the dose curve; as a rule, active = well fitted curve in the direction sought with a large enough effect; inconclusive = small, poorly fitted or top-dose-only effect, or another doubt; inactive = no such curve, though single readings can be large; an effect the other way counts as inactive or inconclusive.

SMILES	A549 viability	mIDH1 inhibitor	Nrf2 ARE act	Nrf2 inh	ELG1 repair inh
O=C(Nc1ccc2c(c1)OCO2)N1CCN(Cc2ccco2)CC1	-	-	-	16µM	?
COc1ccc2nc(NC(=O)C3CCN(S(=O)(=O)c4cccs4)CC3)sc2c1	?	-	-	?	10.3µM
COc1cc(/C=C2/CC(C)OC2=O)c([N+](=O)[O-])cc1OC (stereo not drawn)	-	-	-	-	-
CC(C)(C)OC(=O)N1CCC(NC(=O)c2nc[nH]c2C(=O)NC2CCN(C(=O)OC(C)(C)C)CC2)CC1	-	-	-	?	?
COc1ccc2c(c1)-c1nc(NC(=O)c3ccc(OC)c(Br)c3)sc1CC2	-	.	-	-	.
Cc1cccc(OCC(=O)Nc2ccc3c(c2)nc(CN2CCCCC2)n3C)c1	-	-	-	?	-
COc1ccccc1/C=N/NC(=O)c1ccc(NC(=O)c2cccc([N+](=O)[O-])c2)cc1	.	.	.	.	-
Cn1c(=O)c2c(nc(Oc3ccccc3)n2C)n(C)c1=O	-	-	-	-	16µM!
Cc1ccccc1NC(=O)N1CCCC(c2nc(-c3ccc(F)cc3)no2)C1 (stereo not drawn)	-	-	-	-	?
Cc1cc(C)cc(N(C)S(=O)(=O)c2nnc(NC(=O)COc3ccc(Cl)cc3)s2)c1	-	-	-	?	.
Cc1ccc(C(C)C)c(OCCn2ccnc2C)c1	-	-	-	-	-
CC(=O)c1ccc(NC(=O)Nc2ccc3snnc3c2)cc1	-	-	-	?	.
CCNC(=S)N1CCN(c2nc(-c3cccc(OC)c3)cs2)CC1	-	-	-	?	?
O=C(Nc1cccc(OC(F)(F)F)c1)c1ccc(-c2cccnc2)c2ccoc12	.	.	-	.	.
COc1ccc(-c2cc(C(=O)Nc3cc(S(=O)(=O)N4CCOCC4)ccc3N3CCOCC3)c3ccccc3n2)cc1	-	-	-	-	4.1µM
Cc1ccc(C)c(Nc2nc3c(S(=O)(=O)c4ccc(Br)cc4)nnn3c3ccsc23)c1	?	-	-	?	.
CC1(C)COC(/C=C/c2cccc([N+](=O)[O-])c2)=N1	?	-	13µM	?	?
Oc1ccc2c(c1)oc1cc(O)ccc12	-[1.84 µM]	-	13µM	?	?
CCS(=O)(=O)c1ncc(Cl)c(C(=O)N(Cc2ccccc2)Cc2ccco2)n1	16µM	-	?	23µM	.
COc1ccc(OC)c(C2CC(c3c(-c4ccccc4)c4cc(Cl)ccc4[nH]c3=O)=NN2S(C)(=O)=O)c1 (stereo not drawn)	-	-	-	?	5.2µM
O=C(CSc1nnc(-c2ccncc2)n1Cc1ccco1)Nc1nc(-c2ccccc2)cs1	?	-	-	13µM	?
Cc1ccc(NC(=O)Cc2cc(C(=O)O)c3ccccc3n2)c(C)c1	?	-	-	5.8µM	?
CSc1ccccc1NC(=O)CSc1n[nH]c(C)c1[N+](=O)[O-]	-	-	-	-	-
O=S1(=O)C2CC3C=CC2(O3)C(O)C(Cc2ccccc2)N1Cc1cccc(F)c1 (stereo not drawn)	-	.	.	-	.
Cn1c(=O)n(C)c2cc(NC(=O)COc3ccc(Cl)cc3)ccc21	-	-	-	16µM	-
SMILES	A549 viability	mIDH1 inhibitor	Nrf2 ARE act	Nrf2 inh	ELG1 repair inh
C[C@H](CO)N1C[C@H](C)[C@@H](CN(C)CC2CCCCC2)Oc2c(NC(=O)Cc3ccccc3)cccc2C1=O	-	-	-	23µM	?
Cc1ccc(NC(=O)Cn2c(C)cc(C)c(C#N)c2=O)cc1	-	-	-	.	.
CNC(=O)c1ccc(N(Cc2ccccc2C)S(C)(=O)=O)cc1	-	-	-	-	-
O=C(Nc1cccnc1)C1(F)C(F)(F)C(F)(F)C(F)(F)C(F)(F)C1(F)F	-	-	10µM	.	-
O=C(Cc1ccc(-n2c(=O)c3ccccc3n(Cc3ccccc3F)c2=O)cc1)NCC1CCCO1 (stereo not drawn)	-	-	-	-	?
CC(=O)N(Cc1ccco1)Cc1cc2cccc(C)c2n2nnnc12	.	.	.	.	-
COc1ccc2nc(NC(=O)C3CCCN(S(=O)(=O)c4cccs4)C3)sc2c1 (stereo not drawn)	-	-	-	.	?
COc1cccc(OCC(O)CN2CCC(CN3C(=O)c4cccc5cccc(c45)C3=O)CC2)c1 (stereo not drawn)	?	-	-	-	?
CCN(CC)S(=O)(=O)c1cc(NC(=O)C(C)OC(=O)c2[nH]c(C)c(C(C)=O)c2C)ccc1C (stereo not drawn)	-	-	-	11.6µM	10.3µM
O=C(Nc1scc(-c2ccc(Br)cc2)c1C(=O)O)c1ccccc1F	-	-	-	10.3µM	.
Cc1ccc(S(=O)(=O)Nc2ccc(NC(=O)Nc3cccc(C(F)(F)F)c3)cc2)cc1	?	-	-	18µM	?
CC(C)Cn1nc(NC(=O)c2cccs2)c2cc3ccccc3nc21	-	-	-	16µM	21µM
COc1ccc(-c2csc3nc(C)nc(N4CCN(c5ccc(C(C)=O)cc5)CC4)c23)cc1OC	-	-	?	-	13µM
O=C(CN1Cc2ccccc2C1=O)Nc1cc(F)ccc1F	-	-	-	-	.
COc1ccc(CCN(C)C(=O)c2cccc(S(=O)(=O)NCc3ccccc3)c2)cc1OC	-	-	-	?	?
FC(F)(F)c1cc(-c2ccccc2)nc(N2CCCCC2)n1	-	-	-	.	-
COc1ccc(OC)c(NC(=O)C2CCCN(S(=O)(=O)c3cccc4nsnc34)C2)c1 (stereo not drawn)	-	-	-	-	20.6µM
Nc1ncnc2c1ncn2[C@@H]1O[C@H](C(=O)NCC2CCN(Cc3ccccc3)CC2)[C@@H](O)[C@H]1O	.	.	-	.	.
CC1CCN(C2=C(NS(=O)(=O)c3ccccc3)C(=O)c3ccccc3C2=O)CC1	-	-	-	-	-
CC(=O)c1c(C)[nH]c(C(=O)CN2CCN(S(=O)(=O)c3ccc(C(C)C)cc3)CC2)c1C	-	-	-	15µM	?
O=c1c(-c2ccco2)[n+]([O-])c2ccccc2n1OCc1c(F)cccc1F	-	-	0.71µM	-	?
Cc1cc(Br)ccc1NC(=O)CN(C)C(=O)COc1cccc2c1OC(C)(C)C2	-	-	-	21µM	-
COc1ccc(C(=O)Nc2ccc3c(c2)CCCN3S(=O)(=O)c2ccc(C)cc2)cc1	-	-	-	.	.
Cc1nnc(-c2cccc(Br)c2)c2cn(-c3ccc(Br)cc3)nc12	-	-	-	15µM	?
COc1ccc(Cl)cc1NC(=O)c1cnc(N2CCCCC2)c2ccccc12	-	-	-	.	.
SMILES	A549 viability	mIDH1 inhibitor	Nrf2 ARE act	Nrf2 inh	ELG1 repair inh
COc1ccc(C(=O)Nc2ccccc2N2CCN(C(=O)C(C)C)CC2)cc1Cl	-	-	-	-	23µM
CC(C)c1ccc(C(C)NC(=S)NC2CCCCC2)cc1 (stereo not drawn)	-	-	-	18µM	-
CCc1ccc(NC(=O)Cn2cc(S(=O)(=O)N3CCCC3)c(S(=O)(=O)N3CCCC3)c2)cc1	-	-	-	?	.
COc1ccc(CCn2c(C)cc(C(=O)CSc3nc(N)cc(=O)[nH]3)c2C)cc1	-[1.84 µM]	-	-	18.4µM	?
CCOC(=O)c1cc(NC(=O)c2ccc(F)cc2)c(=O)n2c1oc1ccc(Cl)cc12	-	-	-	-	.
COc1ccc(OC)c(CNS(=O)(=O)c2ccc3[nH]c4c(c3c2)CCCCC4)c1	-	-	-	16.4µM	.
